Measurements published in PubChem BioAssay (Tox21).
Records with an inconclusive call do not appear. Active and inactive are the calls of the source. Calls come from the whole dose curve; as a rule, active = well fitted curve in the direction sought with a large enough effect in the repeat runs; inconclusive = weak or mixed curves; inactive = no such curve, though single readings can be large; an effect the other way counts as inactive or inconclusive.

How the values were obtained:
[1] = qHTS RealTime-Glo MT Cell Viability Assay in HepG2 cells - 8 hour (AID 1224873); note: nearly all actives have a fitted effect of over 55% in size; note: potency is the fitted concentration of half-maximal effect
Procedure, shortened: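 HepG2 cells mixed with RealTime-Glo MT reagents (NanoLuc plus cell-permeant prosubstrate) were seeded at 600 cells/well, incubated 5 h at 37 C/5% CO2, then pinned with compounds in DMSO; nonlytic luminescence tracked viability during 40 h treatment.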

[2] = qHTS RealTime-Glo MT Cell Viability Assay in HEK293 cells - 40 hour (AID 1224874); details: RealTime-Glo luminescence; max response: hits give low values; note: nearly all actives have a fitted effect of over 50% in size; note: potency is the fitted concentration of half-maximal effect
Procedure, shortened: (§1)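 Viable HEK293 cells reduce a cell-permeant prosubstrate; the product diffuses out and is consumed by NanoLuc in the medium to give light. Compounds went in after a 5 h incubation and plates were read over the treatment course.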

[3] = A CellTox Green Cytotoxicity Assay to monitor cytotoxicity in HEK293 cells - 24 hour (AID 1224875); note: nearly all actives have a fitted effect of over 45% in size; note: potency is the fitted concentration of half-maximal effect
Procedure, shortened: (§2)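 Fluorescence intensity, read at 0, 8, 16, 24, 32 and 40 h of compound treatment, reflected dye binding to DNA of dead HEK293 cells; compounds (23 nL, DMSO) were added 5 h after plating cells with reagent.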

[4] = A CellTox Green Cytotoxicity Assay to monitor cytotoxicity in HepG2 cells - 16 hour (AID 1224876); note: nearly all actives have a fitted effect of over 45% in size; note: potency is the fitted concentration of half-maximal effect
Procedure, shortened: (§3)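 Using 1536-well format, dye-containing HepG2 suspension was seeded, allowed 5 h at 37 C/5% CO2, dosed by pintool with compounds, positive and negative controls, and imaged for fluorescence across 40 h.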

[5] = qHTS RealTime-Glo MT Cell Viability Assay in HepG2 cells - 32 hour (AID 1224877); note: nearly all actives have a fitted effect of over 55% in size; note: potency is the fitted concentration of half-maximal effect
Procedure, shortened: (§4)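 Luminescence read-out: viable HepG2 cells reduce a prosubstrate to a NanoLuc substrate, giving a signal proportional to live cell number. Reads taken at 0, 8, 16, 24, 32 and 40 h of compound exposure at 37 C.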

[6] = A CellTox Green Cytotoxicity Assay to monitor cytotoxicity in HepG2 cells - 24 hour (AID 1224878); note: nearly all actives have a fitted effect of over 45% in size; note: potency is the fitted concentration of half-maximal effect
Procedure, shortened: as §3

[7] = qHTS RealTime-Glo MT Cell Viability Assay in HEK293 cells - 0 hour (AID 1224880); note: nearly all actives have a fitted effect of over 45% in size; note: potency is the fitted concentration of half-maximal effect
Procedure, shortened: as §1

[8] = A CellTox Green Cytotoxicity Assay to monitor cytotoxicity in HepG2 cells - 0 hour (AID 1224882); note: nearly all actives have a fitted effect of over 35% in size; note: potency is the fitted concentration of half-maximal effect
Procedure, shortened: as §3

[9] = qHTS RealTime-Glo MT Cell Viability Assay in HEK293 cells - 24 hour (AID 1224886); note: nearly all actives have a fitted effect of over 50% in size; note: potency is the fitted concentration of half-maximal effect
Procedure, shortened: (§5)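 Nonlytic real-time viability readout: viable cells convert prosubstrate to NanoLuc substrate, giving luminescence proportional to live cell number. HEK293, 600 cells/well, compound added after 5 h, continuous culture at 37 C.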

[10] = qHTS RealTime-Glo MT Cell Viability Assay in HEK293 cells - 8 hour (AID 1224887); note: nearly all actives have a fitted effect of over 50% in size; note: potency is the fitted concentration of half-maximal effect
Procedure, shortened: as §1

[11] = A CellTox Green Cytotoxicity Assay to monitor cytotoxicity in HEK293 cells - 16 hour (AID 1224888); note: nearly all actives have a fitted effect of over 35% in size; note: potency is the fitted concentration of half-maximal effect
Procedure, shortened: as §2

[12] = A CellTox Green Cytotoxicity Assay to monitor cytotoxicity in HepG2 cells - 8 hour (AID 1224890); note: nearly all actives have a fitted effect of over 45% in size; note: potency is the fitted concentration of half-maximal effect
Procedure, shortened: as §3

[13] = qHTS RealTime-Glo MT Cell Viability Assay in HEK293 cells - 16 hour (AID 1224872); note: nearly all actives have a fitted effect of over 50% in size; note: potency is the fitted concentration of half-maximal effect
Procedure, shortened: as §5

[14] = A CellTox Green Cytotoxicity Assay to monitor cytotoxicity in HEK293 cells - 32 hour (AID 1224881); note: nearly all actives have a fitted effect of over 40% in size; note: potency is the fitted concentration of half-maximal effect
Procedure, shortened: as §2

[15] = A CellTox Green Cytotoxicity Assay to monitor cytotoxicity in HEK293 cells - 8 hour (AID 1224884); note: nearly all actives have a fitted effect of over 35% in size; note: potency is the fitted concentration of half-maximal effect
Procedure, shortened: as §2

[16] = qHTS RealTime-Glo MT Cell Viability Assay in HepG2 cells - 0 hour (AID 1224889); note: nearly all actives have a fitted effect of over 50% in size
Procedure, shortened: as §4

[17] = A CellTox Green Cytotoxicity Assay to monitor cytotoxicity in HepG2 cells - 40 hour (AID 1224879); note: nearly all actives have a fitted effect of over 40% in size; note: potency is the fitted concentration of half-maximal effect
Procedure, shortened: as §3

[18] = A CellTox Green Cytotoxicity Assay to monitor cytotoxicity in HepG2 cells - 32 hour (AID 1224883); note: nearly all actives have a fitted effect of over 50% in size; note: potency is the fitted concentration of half-maximal effect
Procedure, shortened: as §3

[19] = qHTS RealTime-Glo MT Cell Viability Assay in HepG2 cells - 16 hour (AID 1224885); note: nearly all actives have a fitted effect of over 50% in size; note: potency is the fitted concentration of half-maximal effect
Procedure, shortened: as §4
% is set by controls: 0 for no effect and ±100 for the full control effect.

Oc1cc2c(cc1O)[C@H]1c3ccc(O)c(O)c3OC[C@@]1(O)C2
inactive: max response [2] -26.5% | Potency [4] | Potency [6] | Potency [7] | Potency [8] | Potency [9] | Potency [12]
active: Potency [1] 39.4 µM | Potency [3] 49.6 µM | Potency [5] 55.6 µM | Potency [10] 22.2 µM | Potency [11] 49.6 µM

Oc1ccc(Cl)c2cccnc12
inactive: Potency [13] | Potency [1] | Potency [4] | Potency [5] | Potency [6] | Potency [7] | Potency [14] | Potency [8] | Potency [15] | Potency [9] | Potency [10] | Potency [11] | Potency [16] | Potency [12]

CC1=Nc2ccc3ccccc3c2C1(C)C
inactive: Potency [1] | max response [2] -26.2% | Potency [5] | Potency [7] | Potency [14] | Potency [8] | Potency [11] | Potency [16] | Potency [12]

O=C(CCc1ccc(O)cc1)c1c(O)cc(O)cc1O
inactive: Potency [1] | Potency [4] | Potency [5] | Potency [6] | Potency [17] | Potency [14] | Potency [8] | Potency [18] | Potency [15] | Potency [19] | Potency [11] | Potency [12]
active: Potency [2] 39.8 µM | Potency [7] 39.8 µM | Potency [9] 39.8 µM | Potency [10] 25.1 µM

CCOC(=O)[C@H](CCc1ccccc1)N[C@@H](C)C(=O)N(CC(=O)O)C1Cc2ccccc2C1
inactive: Potency [1] | max response [2] 5.01% | Potency [3] | Potency [4] | Potency [5] | Potency [6] | Potency [17] | Potency [7] | Potency [8] | Potency [18] | Potency [15] | Potency [19] | Potency [9] | Potency [10] | Potency [11] | Potency [16] | Potency [12]

CC(C)=CCC1C(=O)N(c2ccccc2)N(c2ccccc2)C1=O
inactive: Potency [1] | max response [2] 4.23% | Potency [3] | Potency [4] | Potency [5] | Potency [6] | Potency [17] | Potency [7] | Potency [14] | Potency [8] | Potency [18] | Potency [15] | Potency [19] | Potency [9] | Potency [10] | Potency [11] | Potency [12]

CC(C)C(O)(c1ccc(OC(F)(F)F)cc1)c1cncnc1 (stereo not drawn)
inactive: Potency [1] | Potency [3] | Potency [4] | Potency [5] | Potency [6] | Potency [17] | Potency [7] | Potency [8] | Potency [18] | Potency [15] | Potency [19] | Potency [10] | Potency [11] | Potency [16] | Potency [12]

C[C@@H]1CN(CCCn2c3ccccc3c3ccccc32)C[C@H](C)N1
inactive: Potency [8]
active: Potency [13] 26.8 µM | Potency [2] 23.9 µM | Potency [3] 23.9 µM | Potency [4] 26.8 µM | Potency [5] 23.9 µM | Potency [6] 26.8 µM | Potency [17] 23.9 µM | Potency [14] 23.9 µM | Potency [18] 23.9 µM | Potency [15] 23.9 µM | Potency [19] 23.9 µM | Potency [9] 23.9 µM | Potency [11] 21.3 µM

CCC=CC#N
inactive: Potency [13] | max response [2] 10.8% | Potency [3] | Potency [4] | Potency [5] | Potency [6] | Potency [17] | Potency [7] | Potency [8] | Potency [18] | Potency [15] | Potency [19] | Potency [9] | Potency [10] | Potency [11] | Potency [16] | Potency [12]

C=CCc1ccccc1OCC(O)CNC(C)C (stereo not drawn)
inactive: Potency [13] | Potency [1] | max response [2] -5.29% | Potency [4] | Potency [5] | Potency [6] | Potency [7] | Potency [14] | Potency [8] | Potency [18] | Potency [15] | Potency [19] | Potency [9] | Potency [10] | Potency [11] | Potency [16] | Potency [12]

OC(CCN1CCCC1)(c1ccccc1)C1CCCCC1 (stereo not drawn)
inactive: max response [2] -3.9% | Potency [3] | Potency [4] | Potency [5] | Potency [6] | Potency [17] | Potency [7] | Potency [14] | Potency [8] | Potency [18] | Potency [15] | Potency [19] | Potency [9] | Potency [10] | Potency [11] | Potency [12]

C=Cc1ccc(S(=O)(=O)O)cc1
inactive: Potency [13] | max response [2] -10.1% | Potency [7] | Potency [19] | Potency [9] | Potency [10] | Potency [16]
active: Potency [6] 49 µM | Potency [8] 49 µM | Potency [18] 54.9 µM | Potency [12] 54.9 µM

Cc1ccc(OC(=O)c2ccccc2O)cc1
inactive: Potency [13] | Potency [1] | max response [2] -11.7% | Potency [4] | Potency [5] | Potency [6] | Potency [7] | Potency [8] | Potency [18] | Potency [15] | Potency [19] | Potency [9] | Potency [10] | Potency [11] | Potency [16] | Potency [12]

CC(C)c1nc(CN(C)C(=O)N[C@H](C(=O)N[C@@H](Cc2ccccc2)C[C@H](O)[C@H](Cc2ccccc2)NC(=O)OCc2cncs2)C(C)C)cs1
inactive: Potency [4] | Potency [5] | Potency [6] | Potency [7] | Potency [15] | Potency [11] | Potency [16] | Potency [12]
active: Potency [2] 21.3 µM | Potency [17] 21.3 µM | Potency [9] 21.3 µM

Cc1cc(O)c(C)c(C)c1O
inactive: Potency [1] | Potency [4] | Potency [5] | Potency [6] | Potency [7] | Potency [8] | Potency [18] | Potency [15] | Potency [19] | Potency [11] | Potency [16] | Potency [12]

CN(C)CCC=C1c2ccccc2C=Cc2ccccc21
inactive: Potency [13] | Potency [1] | Potency [3] | Potency [5] | Potency [14] | Potency [15] | Potency [19] | Potency [9] | Potency [10] | Potency [11]
active: Potency [4] 23.9 µM | Potency [6] 23.9 µM | Potency [17] 23.9 µM | Potency [18] 23.9 µM
